Reference: PubChem BioAssay (Tox21)
Inconclusive results are not listed. Entries that show only a call come without a potency. Active and inactive are the calls of the source. The call rests on the fitted dose curve; in most records, active means well fitted activation curve with a large enough effect in the repeat runs; inconclusive means weak or mixed curves; inactive means flat fitted curve, though single readings scatter. Positions of bridges follow the written chain, without caps; N, C: chain ends. Non-standard residues stand in square brackets, D forms with d. Residues, ends and D or L forms follow the SMILES beside them. hArg = N=C(N)NCCCC[C@H](N)C(=O)O; Mpa = O=C(O)CCS

test: A CellTox Green Cytotoxicity Assay to monitor cytotoxicity in HepG2 cells - 32 hour (AID 1224883); details: CellTox Green fluorescence; series mostly up to 76.8 µM; further: nearly all actives have a fitted effect of over 50% in size
Source text: National Center for Advancing Translational Sciences [NCATS]
NIH Chemical Genomics Center [NCGC]
U.S. Environmental Protection Agency [EPA]
National Institutes of Environmental Health Sciences [NIEHS]
National Toxicology Program [NTP]
Cell-based models are critical for drug discovery. Determining the natural cytotoxic effects resulting from test compounds is an essential research activity. A CellTox Green Cytotoxicity Assay to monitor cytotoxicity in real time of continues cell culture during 40 hours of the compound treatment was used to screen Tox21 10K library compounds in HepG2 cells. CellTox Green Cytotoxicity Assay is a nonlytic, homogeneous, biofluorescent method to measure cytotoxicity in cell culture after experimental manipulation. The assay system uses a proprietary asymmetric cyanine dye that is excluded from viable cells but preferentially stains the dead cell's DNA. […] Viable cells produce no appreciable increases in fluorescence. Therefore, the fluorescence signal produced by the binding interaction with dead cell DNA is proportional to cytotoxicity.
The mixture of HepG2 cell suspension and reagents were dispensed at 600cells/6 ul/well in 1536-well tissue culture treated black solid bottom plates using a Multidrop dispenser. After the assay plates were incubated at a 37 C/5% CO2 incubator for 5 hours, 23 nL of compounds dissolved in DMSO, positive and negative controls was transferred to the assay plate by a pintool work station. The plates were incubated at 37 C for 40 hours. The fluorescence intensity were measured at 0h, 8h, 16h, 24h, 32h and 40h time points using ViewLux plate reader during compound treatment.
Potency means the concentration at half of the fitted maximal effect.

Compound | Potency
Cc1ccc(C)c([N+](=O)[O-])c1 | inactive
C=C(C)[C@@H]1CC=C(C)C(=O)C1 | inactive
COP(=O)(O)OP(=O)(O)OC | inactive
CCCC(=O)OC/C=C(\C)CCC=C(C)C | inactive
c1ccc2cnccc2c1 | inactive
O=NN(CCCl)C(=O)NC1CCCCC1 | inactive
Cc1ccc2c(c1)C(=O)c1ccccc1C2=O | inactive
CC(C)Cn1cnc2c1c(=O)n(C)c(=O)n2C | inactive
CCOCCOCC | inactive
O=C1NC(c2ccccc2)(c2ccccc2)C(=O)N1COP(=O)(O)O | inactive
CC1CC(=O)CC(C)(C)C1 (stereo not given) | inactive
CC1(C)O[C@H]2CC(=O)OC[C@]23[C@H]2CC[C@@]4(C)[C@H](c5ccoc5)OC(=O)[C@H]5O[C@]54[C@]2(C)C(=O)C[C@@H]13 | inactive
COc1cc(OC)nc(O[C@H](C(=O)O)C(OC)(c2ccccc2)c2ccccc2)n1 | inactive
C/C(CC(C)C)=N\O | inactive
CC(C)CCOC(=O)c1ccccc1 | inactive
CN(C)C(C)(C)CO | inactive
CC(N)CCCC(C)(C)O (stereo not given) | inactive
CC1=C(O)C(=O)C(C)O1 (stereo not given) | inactive
CC1=C(C(=O)O)N2C(=O)[C@@H](NC(=O)[C@H](N)c3ccccc3)[C@H]2SC1 | inactive
CO/N=C(/C(=O)N[C@@H]1C(=O)N2C(C(=O)[O-])=C(C[n+]3ccn4ncccc43)CS[C@H]12)c1nsc(N)n1 | inactive

Compound | Potency
CO[C@@]1(NC(=O)Cc2cccs2)C(=O)N2C(C(=O)O)=C(COC(N)=O)CS[C@@H]21 | inactive
CC(C)NC(=O)c1ccc(C=O)cc1 | inactive
COc1ccc2c(c1)c1c3n2CCN(C)C3=NCC1 | inactive
CC(C)=CCC/C(C)=C/COC=O | inactive
COC(=O)c1ccccc1C(=O)O | inactive
Cn1nnc2c(C(N)=O)ncn2c1=O | inactive
CC(=O)c1cc(C)oc1C | inactive
CN(C)CCCCl | inactive
CCCCCC(C)O (stereo not given) | inactive
CCN1CCCC1CN (stereo not given) | inactive
Cc1cc(C)c(C(=O)O)c(C)c1 | inactive
CC(=O)C(C)O (stereo not given) | inactive
COc1ccc(CCO)cc1 | inactive
CC(C)=CCC[C@@](C)(O)[C@H]1CC=C(C)CC1 | inactive
CCCCCCCCCCCCCCC(=O)NC(CO)CCCCCCCCCCCCCC (stereo not given) | inactive
CCC(C)C(=O)OCCc1ccccc1 (stereo not given) | inactive
C=Cc1ccc(C(C)(C)C)cc1 | inactive
NC(=O)[C@@H]1CSSCCC(=O)N[C@@H](CCCCN=C(N)N)C(=O)NCC(=O)N[C@@H](CC(=O)O)C(=O)N[C@@H](Cc2c[nH]c3ccccc23)C(=O)N2CCC[C@H]2C(=O)N1 ([Mpa][hArg]GDWPC-NH2; disulfide 1-7) | inactive
CC12CCC(C1)C(C)(C)C2O (stereo not given) | 2190 nM (active)
COc1cc(/C=C/C(N)=O)cc(OC)c1OC | inactive
